In PubChem BioAssay (Tox21) one finds Potency and activity change, negative = inhibition data, which are given here for 27 molecules.

The target in test [1] is Cytochrome P450 2C19 (Homo sapiens) (UniProt P33261). The experiment in a line: Cytochrome P450 Family 2 Subfamily C Member 19 (CYP2C19) small molecule antagonists: luciferase reporter qHTS assay (AID 1671197). Also: nearly all actives have a fitted effect of over 65% in size. As to activity change, negative = inhibition: series mostly up to about 120 µM. Put shortly: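 CYP2C19 P450-Glo, 1536-well qHTS. Cpd + enzyme/proluciferin substrate 10 min RT; + NADPH regen, 37C 1 h; stop with luciferin detection reagent, 20 min RT, luminescence (RLU). Pos ctrl ketoconazole.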
(Reporter assays use an easily measured gene product as a stand-in for the process of interest.)

The target in test [2] is Cytochrome P450 2C9 (Homo sapiens) (UniProt P11712). Nature of the test: Cytochrome P450 Family 2 Subfamily C Member 9 (CYP2C9) small molecule antagonists: luciferase reporter qHTS assay (AID 1671198). Also: nearly all actives have a fitted effect of over 50% in size. As to activity change, negative = inhibition: series mostly up to about 120 µM. Put shortly:
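CYP2C9 activity was measured with a P450-Glo proluciferin substrate. Enzyme–substrate mix was held with compound for 10 min at room temperature, then NADPH regeneration solution was added for 1 h at 37C. Luciferin product was read as luminescence.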

The target in test [3] is Cytochrome P450 1A2 (Homo sapiens) (UniProt P05177). The experiment in a line: Cytochrome P450 Family 1 Subfamily A Member 2 (CYP1A2) small molecule antagonists: luciferase reporter qHTS assay (AID 1671199). Also: nearly all actives have a fitted effect of over 50% in size. As to activity change, negative = inhibition: series mostly up to about 120 µM. The essentials:
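Luminescence readout (relative luminescence units) after luciferin detection reagent, 20 min RT. Preceded by 1 h room-temperature CYP1A2 reaction with NADPH regeneration solution following 10 min compound preincubation with enzyme and proluciferin substrate. Furafylline positive control.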

Test [4] has as its target Voltage-gated inwardly rectifying potassium channel KCNH2 (Homo sapiens) (UniProt Q12809). The experiment in a line: Human Ether-a-go-go-Related Gene (hERG) channel small molecule antagonists: fluorescence cell-based qHTS assay (AID 1671200). Also: nearly all actives have a fitted effect of over 50% in size.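 As to activity change, negative = inhibition: hERG-expressing U2OS cells given a thallium stimulus after FluxOR II dye loading; series mostly up to about 77 µM.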 Put shortly: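 Quantitative HTS in hERG-U2OS cells: thallium entry through the channel reports activity, read as continuous 480/540 nm fluorescence over 2 min after stimulus addition.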
In general terms: The hERG channel carries a current that helps repolarise heart muscle cells.

Test [5] concerns the target Cytochrome P450 3A4 (Homo sapiens) (UniProt P08684). The experiment in a line: Cytochrome P450 Family 3 Subfamily A Member 4 (CYP3A4) small molecule antagonists: luciferase reporter qHTS assay (AID 1671201). Also: nearly all actives have a fitted effect of over 50% in size. As to activity change, negative = inhibition: series mostly up to about 120 µM. The essentials: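 Inhibition of CYP3A4 is measured as loss of light: the enzyme converts a proluciferin substrate to luciferin, detected luminescently. Reaction ran 1 h at room temperature with NADPH regeneration after a 10 min compound preincubation.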

Inconclusive results are not listed. Values without a mark were called inactive. Active and inactive are the calls of the source. Calls follow the shape of the dose curve; as a rule, active = well fitted curve in the direction sought with a large enough effect in the repeat runs; inconclusive = weak or mixed curves; inactive = no such curve, though single readings can be large; an effect the other way counts as inactive or inconclusive.
% is scaled to controls: 0 for no effect and ±100 for the full control effect; potency is read from the fitted curve at half-maximal effect.

Chain of Cytochrome P450 1A2 (Homo sapiens) (P05177 whole entry, looked up): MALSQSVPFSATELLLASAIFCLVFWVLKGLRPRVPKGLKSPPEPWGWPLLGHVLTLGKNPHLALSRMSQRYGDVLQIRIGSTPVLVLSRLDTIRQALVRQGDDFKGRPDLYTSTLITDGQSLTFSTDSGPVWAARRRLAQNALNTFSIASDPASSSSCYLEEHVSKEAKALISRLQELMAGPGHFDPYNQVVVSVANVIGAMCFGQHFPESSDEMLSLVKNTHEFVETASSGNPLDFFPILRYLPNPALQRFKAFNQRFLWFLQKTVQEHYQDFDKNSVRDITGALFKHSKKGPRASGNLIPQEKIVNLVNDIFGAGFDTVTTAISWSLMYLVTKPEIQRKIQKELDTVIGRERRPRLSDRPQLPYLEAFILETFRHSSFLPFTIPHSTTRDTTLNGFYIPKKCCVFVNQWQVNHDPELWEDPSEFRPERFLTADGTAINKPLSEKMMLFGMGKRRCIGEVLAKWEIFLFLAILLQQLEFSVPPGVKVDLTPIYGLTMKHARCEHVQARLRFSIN
Chain of Cytochrome P450 2C19 (Homo sapiens) (P33261 whole entry, looked up): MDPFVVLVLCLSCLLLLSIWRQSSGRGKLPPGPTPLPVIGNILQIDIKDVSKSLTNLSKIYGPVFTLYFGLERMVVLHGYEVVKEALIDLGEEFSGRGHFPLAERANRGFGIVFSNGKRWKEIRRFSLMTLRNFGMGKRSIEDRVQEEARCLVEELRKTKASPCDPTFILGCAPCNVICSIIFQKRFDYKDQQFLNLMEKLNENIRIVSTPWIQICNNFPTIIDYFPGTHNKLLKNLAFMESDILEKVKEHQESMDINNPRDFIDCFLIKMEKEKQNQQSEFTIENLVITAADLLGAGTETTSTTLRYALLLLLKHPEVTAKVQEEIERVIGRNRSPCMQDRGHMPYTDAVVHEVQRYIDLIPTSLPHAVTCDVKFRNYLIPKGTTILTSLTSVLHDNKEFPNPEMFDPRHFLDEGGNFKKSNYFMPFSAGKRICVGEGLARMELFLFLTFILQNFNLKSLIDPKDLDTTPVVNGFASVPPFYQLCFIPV
Chain of Voltage-gated inwardly rectifying potassium channel KCNH2 (Homo sapiens) (Q12809 whole entry, looked up): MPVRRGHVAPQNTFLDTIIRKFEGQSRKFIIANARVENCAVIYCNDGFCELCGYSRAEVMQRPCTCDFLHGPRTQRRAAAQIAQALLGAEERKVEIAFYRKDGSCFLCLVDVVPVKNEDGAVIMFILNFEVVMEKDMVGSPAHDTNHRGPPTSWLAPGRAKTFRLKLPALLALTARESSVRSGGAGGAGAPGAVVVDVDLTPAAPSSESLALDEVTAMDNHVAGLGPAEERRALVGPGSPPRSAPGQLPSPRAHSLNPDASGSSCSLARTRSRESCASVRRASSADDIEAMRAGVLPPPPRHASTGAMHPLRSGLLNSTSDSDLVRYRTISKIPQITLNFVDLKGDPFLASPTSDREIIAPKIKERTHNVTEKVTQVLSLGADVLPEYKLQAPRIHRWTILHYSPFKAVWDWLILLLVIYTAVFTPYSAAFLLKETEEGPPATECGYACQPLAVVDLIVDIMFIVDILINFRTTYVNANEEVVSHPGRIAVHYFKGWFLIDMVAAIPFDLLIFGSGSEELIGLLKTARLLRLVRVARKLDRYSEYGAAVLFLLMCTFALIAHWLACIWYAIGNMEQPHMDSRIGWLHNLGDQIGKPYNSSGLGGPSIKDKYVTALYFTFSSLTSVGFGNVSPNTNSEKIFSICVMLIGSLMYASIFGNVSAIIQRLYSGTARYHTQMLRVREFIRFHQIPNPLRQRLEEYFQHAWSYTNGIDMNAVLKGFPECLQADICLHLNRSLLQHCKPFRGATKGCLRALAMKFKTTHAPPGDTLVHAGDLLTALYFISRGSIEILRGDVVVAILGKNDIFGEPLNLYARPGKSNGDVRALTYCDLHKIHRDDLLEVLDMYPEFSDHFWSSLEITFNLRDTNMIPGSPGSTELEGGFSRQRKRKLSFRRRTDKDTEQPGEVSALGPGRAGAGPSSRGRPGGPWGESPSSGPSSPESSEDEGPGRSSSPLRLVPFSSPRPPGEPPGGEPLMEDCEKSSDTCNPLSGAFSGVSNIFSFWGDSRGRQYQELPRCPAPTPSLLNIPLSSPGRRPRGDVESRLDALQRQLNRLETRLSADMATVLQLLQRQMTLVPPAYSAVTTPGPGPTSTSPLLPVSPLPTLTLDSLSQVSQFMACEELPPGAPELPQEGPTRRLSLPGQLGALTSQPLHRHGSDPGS
Chain of Cytochrome P450 3A4 (Homo sapiens) (P08684 whole entry, looked up): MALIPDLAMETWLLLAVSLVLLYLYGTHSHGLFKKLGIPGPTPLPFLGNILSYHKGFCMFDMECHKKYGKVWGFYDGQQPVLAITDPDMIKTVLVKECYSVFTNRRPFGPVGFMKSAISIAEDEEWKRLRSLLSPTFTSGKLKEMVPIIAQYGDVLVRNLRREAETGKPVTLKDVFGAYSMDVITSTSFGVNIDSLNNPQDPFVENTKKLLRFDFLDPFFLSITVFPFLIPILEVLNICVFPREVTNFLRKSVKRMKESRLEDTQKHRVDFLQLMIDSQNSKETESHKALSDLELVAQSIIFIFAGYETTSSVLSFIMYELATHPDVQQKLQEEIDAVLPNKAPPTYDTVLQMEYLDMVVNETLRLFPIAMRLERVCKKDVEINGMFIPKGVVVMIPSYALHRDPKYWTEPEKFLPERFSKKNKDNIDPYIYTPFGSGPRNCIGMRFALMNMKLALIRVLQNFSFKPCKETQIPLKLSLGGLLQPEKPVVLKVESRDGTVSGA
Chain of Cytochrome P450 2C9 (Homo sapiens) (P11712 whole entry, looked up): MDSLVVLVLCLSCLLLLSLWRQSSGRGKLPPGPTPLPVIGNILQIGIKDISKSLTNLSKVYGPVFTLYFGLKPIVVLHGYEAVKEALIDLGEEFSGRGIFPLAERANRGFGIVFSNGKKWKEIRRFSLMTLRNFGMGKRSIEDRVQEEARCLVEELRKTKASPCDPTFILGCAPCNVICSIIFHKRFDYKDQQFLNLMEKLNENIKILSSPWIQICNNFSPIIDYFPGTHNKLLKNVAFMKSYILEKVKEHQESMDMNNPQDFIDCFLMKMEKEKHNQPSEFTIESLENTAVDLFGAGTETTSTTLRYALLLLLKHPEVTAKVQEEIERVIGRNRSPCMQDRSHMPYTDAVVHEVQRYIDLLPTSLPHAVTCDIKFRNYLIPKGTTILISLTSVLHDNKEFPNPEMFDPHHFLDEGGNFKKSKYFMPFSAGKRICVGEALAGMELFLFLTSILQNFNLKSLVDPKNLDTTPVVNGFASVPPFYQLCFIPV

On to `O=C(CS)Nc1ccccc1`, for which the Potency in test [1] is 8.71 µM (active); in test [2] it was 13.8 µM (active).

Turning to `C#CCN(C)CCCOc1ccc(Cl)cc1Cl`, the Potency in test [1] is 3.89 µM (active); in test [2], 17.4 µM (active); in test [3], 1.82 µM (active); in test [4] it was 8.49 µM (active).

For the molecule `O=C(Nc1ccc(S(=O)(=O)N2CCOCC2)cc1)c1cc(Cl)ccc1NS(=O)(=O)c1ccc(Cl)s1`, the results for the Potency in test [1] and in test [2] were 38.9 µM (active) and 0.0436 µM (active), respectively. Besides, the Potency result in test [3] is “inactive”.

`CCOc1ccc(N)c([N+](=O)[O-])c1`: the Potency in test [1] was 35.6 µM (active); in test [2], 63.3 µM (active); in test [3] it was 1.78 µM (active). For the same molecule, in test [4], the Potency result was “inactive”.

On to `OC(C#CCN1CCCC1)(c1ccccc1)c1ccccc1`, for which the Potency in test [1] is 2.45 µM (active); in test [2] it was 15.5 µM (active). For the same molecule, the Potency entry in test [3] was “inactive”.

In the case of `CC(C)Cc1ccc(C(C)C(=O)OCc2ccccn2)cc1` (centres undefined), the Potency in test [1] is 7.76 µM (active); in test [2], 7.76 µM (active); in test [3], 32.3 µM (active).

As for `CN1Cc2cc(C(=O)N3CCC(C4CCNCC4)CC3)ccc2NC(CC(=O)O)C1=O` (centres undefined), the Potency result in test [1], in test [2], in test [3], in test [4] and in test [5] was “inactive” throughout.

In the case of `O=C(OCCc1ccccc1)c1ccccc1`, the Potency in test [1] is 12.6 µM (active); in test [2], 31.7 µM (active); in test [3] it was 20 µM (active). In addition, the Potency entry in test [4] and in test [5] was “inactive” in each case.

On to `CCCCC(CC)COC(=O)COc1ccc(Cl)cc1Cl` (centres undefined), for which the Potency is 20.3 µM (active) in test [1], 32.2 µM (active) in test [2], 25.6 µM (active) in test [3] and 32.2 µM (active) in test [5]. The Potency entry in test [4] is “inactive”.

For `c1cc(CCCc2ccncc2)ccn1`, the Potency in test [1] was 1.59 µM (active); in test [2], 5.64 µM (active); in test [3] it was 1.78 µM (active); in test [5], 1 µM (active). Further, the Potency result in test [4] is “inactive”.

With `CC(=O)c1cccc([N+](=O)[O-])c1`, the Potency result in test [1], in test [2], in test [4] and in test [5] was “inactive” each time. Also, the Potency in test [3] was 35.5 µM (active).

In the case of `CNC(=O)CN(CCN(CCN(CC(=O)[O-])CC(=O)NC)CC(=O)[O-])CC(=O)[O-].O.[Gd+3]`, the Potency entry in test [1], in test [2], in test [3], in test [4] and in test [5] was “inactive” throughout.

As to `Nc1c(CC(=O)O)cccc1C(=O)c1ccc(Br)cc1`, the Potency entry in test [1], in test [2], in test [3], in test [4] and in test [5] was “inactive” in each case.

As to `COc1ccc(C(=O)N2CCN(CC(=O)N3CCOCC3)CC2)cc1`, the Potency result in test [1], in test [2], in test [3], in test [4] and in test [5] was “inactive” throughout.

`CCO[Si](CCCCl)(OCC)OCC`: the Potency in test [1] is 31.4 µM (active); in test [2] it was 35.3 µM (active); in test [5], 3.53 µM (active). Moreover, the Potency entry in test [3] and in test [4] was “inactive” in each case.

Take `CCCCCCCCO[C@@H]1O[C@H](CO)[C@@H](O)[C@H](O)[C@H]1O`: the Potency entry in test [1], in test [2], in test [3], in test [4] and in test [5] was “inactive” throughout.

Regarding `CCOc1ccc(N=Nc2ccc(/C=C/c3ccc(N=Nc4ccc(OCC)cc4)cc3S(=O)(=O)O)c(S(=O)(=O)O)c2)cc1`, the Potency entry in test [1], in test [2], in test [4] and in test [5] was “inactive” throughout. For the same molecule, in test [3], the Potency is 27.8 µM (active).

For `O=C1CCC(=O)O1`, the Potency entry in test [1], in test [2], in test [3], in test [4] and in test [5] was “inactive” each time.

For the molecule `Cn1c(=O)cc(Oc2ccc(F)cc2F)c2cnc(NCC(C)(C)O)nc21`, the Potency in test [1] is 71 µM (active); in test [2], 56.4 µM (active); in test [3], 28.3 µM (active). For the same molecule, the Potency result in test [4] and in test [5] was “inactive” each time.

In the case of `CC(CSC(=O)c1ccccc1)C(=O)N1C[C@@H](Sc2ccccc2)C[C@H]1C(=O)O` (some centres undefined), the Potency result in test [1] and in test [3] was “inactive” each time. For the same molecule, the values for the activity change, negative = inhibition in test [2], in test [4] and in test [5] were -9.74% [at 23.6 µM], 3.26% [at 15.8 µM] and 15.7% [at 23.6 µM], respectively.

Turning to `NS(=O)(=O)c1ccc(N2CCCCS2(=O)=O)cc1`, the Potency result in test [1], in test [2], in test [3], in test [4] and in test [5] was “inactive” in each case.

As to `Nc1ncn([C@H]2C[C@H](O)[C@@H](CO)O2)c(=O)n1`, the Potency entry in test [1], in test [2], in test [3], in test [4] and in test [5] was “inactive” each time.

For the molecule `CC(C)(C)OCC1CO1` (centres undefined), the Potency entry in test [1], in test [2], in test [3], in test [4] and in test [5] was “inactive” in each case.

With `Nc1ccc(N)c2c1C(=O)c1ccccc1C2=O`, the Potency in test [1] is 22.4 µM (active); in test [2], 12.6 µM (active); in test [3], 0.399 µM (active); in test [5], 5.64 µM (active). In addition, in test [4], the Potency entry is “inactive”.

In the case of `O=P(O)(OCc1ccccc1)OCc1ccccc1`, the Potency result in test [1], in test [3], in test [4] and in test [5] was “inactive” throughout. The Potency in test [2] was 22.4 µM (active).

For the molecule `CC1(c2ccccc2)OC(C(=O)O)=CC1=O` (centres undefined), the Potency entry in test [1], in test [2], in test [3], in test [4] and in test [5] was “inactive” in each case.

In the case of `CCCCCC[C@@H](O)C/C=C\CCCCCCCC(=O)OC`, the Potency was 25.3 µM (active) in test [1], 12.7 µM (active) in test [2] and 35.7 µM (active) in test [3]. The Potency result in test [4] and in test [5] was “inactive” in each case.
